Sampled rows, rich in hits. Any-hit rate of the full collection: about 4.1%.
DAX1 inh-1 = DAX1 (NR0B1) inhibitors on StAR promoter, primary screen, cell-based, luminescence, SF-1 (NR5A1), full-length DAX-1 | inhibition, % at 6.8 µM | 1.1% of 370,000 active | HEK293T StAR-luciferase reporter, SF-1/DAX-1 repression relief | AID 652010, 2013;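 active = inhibition above the mean over all tested compounds plus 3 SD, cut at about 3.6% in these data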;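 note: 0% = DAX-1 cells with DMSO and 100% = cells lacking DAX-1 with DMSO; higher inhibition means more luminescence from relief of DAX-1 repression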
hgDAF12 agonist = H. glycines DAF-12 receptor agonists, primary screen, cell-based, luminescence, HEK293, GAL4 fusion, UAS-luciferase. HEK293 GAL4-hgDAF12 UAS-luciferase reporter, agonist luminescence; normalized to butyrate control. activation, % at 6.8 µM. 1.8% of 370,000 active;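 active = activation above a cutoff set at the mean of all screened compounds plus 3 SD, cut at about 10% in these data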;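 note: 0% = DMSO wells and 100% = sodium butyrate wells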
ssDAF12 agonist = S. stercoralis DAF-12 nuclear receptor activators, primary screen, cell-based, luminescence, HEK293, GRIP1 co-expression, lit1-tk-luc; 1% of 370,000 active; activation, % at 6.8 µM; Nuclear hormone receptor DAF-12 (Strongyloides stercoralis); HEK293 ssDAF-12/GRIP1 lit1-tk-luc reporter; % of 3 µM dafachronic acid response; AID 652126, 2013;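 active = activation above the mean over all tested compounds plus 3 SD, cut at about 0.9% in these data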;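 note: 0% = DMSO-only wells and 100% = 3 µM delta7-dafachronic acid wells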
hcDAF12 agonist = H. contortus DAF-12 nuclear receptor activators, primary screen, cell-based, luminescence, HEK293, lit1-tk-luc reporter | HEK293 hcDAF-12 lit1-tk-luc reporter; 0% DMSO, 100% Δ7-dafachronic acid | activation, % at 6.8 µM | 1.4% of 370,000 active;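 active = activation above the mean of all tested compounds plus 3 SD, cut at about 5.5% in these data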;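 note: 100% = response to 3 µM Δ7-dafachronic acid high control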
DAX1 inh-2 = DAX1 (NR0B1) inhibitors, primary screen, cell-based, HEK293, Gal4-DAX1, luciferase luminescence; HEK293 Gal4-DAX1 luciferase reporter; inhibition, % at 6.75 µM; 0.99% of 340,000 active; AID 504766, 2011;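 active = inhibition above the mean over all tested compounds plus 3 SD, cut at about 4.2% in these data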;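 note: 0% = DAX1-transfected cells with DMSO and 100% = empty-vector control cells with DMSO; inhibition shows as a rise in luminescence from relieved DAX1 repression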
Target sequence (P51843 207-470 limits assumed): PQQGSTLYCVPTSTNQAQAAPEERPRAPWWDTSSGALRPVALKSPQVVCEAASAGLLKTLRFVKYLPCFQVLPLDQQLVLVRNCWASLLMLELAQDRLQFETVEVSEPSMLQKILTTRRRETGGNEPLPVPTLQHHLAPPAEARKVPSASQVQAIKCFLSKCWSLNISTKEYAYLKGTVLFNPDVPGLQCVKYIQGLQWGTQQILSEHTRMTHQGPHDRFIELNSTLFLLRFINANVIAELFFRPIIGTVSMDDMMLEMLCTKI
* hit, by the source's call; . = no result shown.

SMILES | DAX1 inh-1 | hgDAF12 agonist | ssDAF12 agonist | hcDAF12 agonist | DAX1 inh-2
C/C(=N\NC(=O)c1ccccc1O)c1ccc(Br)s1 | 1.1 | 10.9* | -1.1 | -0.5 | -0.1
O=C(COC(=O)CCc1c[nH]c2ccccc12)Nc1ccc([N+](=O)[O-])cc1 | -0.7 | -2.4 | -1.2 | 0.7 | 5.2*
COc1ccc(/C=N/NC(=O)c2ccccc2O)cc1CN1CCOCC1 | -0.4 | 5.7 | -0.4 | 6.0* | -1.0
CCOC(=O)c1sc(NC(=O)CSc2nc(-c3ccco3)cc(C(F)(F)F)n2)c(C(=O)OCC)c1C | -0.2 | -0.6 | -1.5 | -0.8 | 3.4
OC[C@@H]1CN(CCN2CCOCC2)C[C@H](n2cnc3c(N4CCCC4)ncnc32)O1 | 0.0 | 0.3 | -0.9 | 0.3 | .
Nc1ncnc2c1ncn2C1C=C(CO)C(O)C1O (stereo not drawn) | . | . | . | . | 7.6*
Nc1ccccc1-c1ccc(Cl)cc1 | 4.1* | 1.5 | -1.2 | 1.1 | -0.8
CCCOc1ccc(CN2CCOCC2)cc1OC | 0.2 | -1.5 | -0.8 | -0.7 | 5.3*
COc1ccc(-c2cc(C(=O)O)c3ccccc3n2)c(OC)c1 | 0.6 | -0.7 | -0.7 | -0.3 | -1.0
Clc1ccc(OCCOc2ccc(Br)nc2Br)c(Cl)c1 | . | 6.0 | -1.9 | -2.0 | .
Cc1cc(C)nc(NC(=O)/C=C/c2ccc3c(c2)OCO3)c1 | 4.2* | 9.8 | -0.2 | 2.6 | 1.4
CC(=O)/C(=N\Nc1ccccc1)Sc1nnc(-c2ccccc2)n1-c1ccccc1 | -0.1 | 0.6 | -1.3 | -0.7 | 0.5
Cc1[nH]nc(Nc2ccccc2)c1[N+](=O)[O-] | 0.1 | 3.9 | -1.3 | -1.2 | 1.1
Cc1ccc(-c2nc3c(c(=O)c4ccccc4n3C)c(=O)n2-c2ccc(F)cc2)cc1 | -0.3 | -0.3 | -0.3 | 5.6* | 0.8
O=C(O)c1ccc(S(=O)(=O)NN=Cc2c[nH]c3ccccc23)cc1 | -1.2 | 1.5 | -0.1 | 2.5 | 0.9
Cc1ccc(/C=N/n2c(C)nc3ccccc3c2=O)o1 | 0.1 | 1.7 | -1.3 | 0.9 | 4.5*
COc1ccc(-n2ncc3c(Nc4cccc(C)c4)ncnc32)cc1 | 1.2 | 3.5 | -1.2 | -1.3 | 0.4
O=C(NCC(O)c1ccccc1)c1cccs1 (stereo not drawn) | 1.0 | 12.0* | -0.3 | 2.4 | 3.3
COc1ccc2nc(Nc3sc4c(c3C(N)=O)CCCC4)sc2c1 | 0.5 | 3.5 | 0.2 | 6.4* | 0.7
c1ccc(-c2noc(-c3ccc4ccccc4c3)n2)nc1 | . | . | . | . | -8.0
Cn1c(-c2ncc(F)cc2F)cc2onc(-c3c(F)cccc3Cl)c2c1=O | 1.5 | 9.8 | 1.3* | 9.3* | 6.4*
c1cncc(-c2nnc(-c3cccs3)o2)c1 | -0.4 | 2.3 | -1.1 | 0.7 | 2.5
COc1ccc(C(=O)c2ccc(Br)cc2)cc1 | 0.6 | 3.1 | -1.4 | -0.7 | 1.8
Cc1cc(NC(=O)Nc2ccc(Cl)c(Cl)c2)n(-c2ccccc2)n1 | 0.3 | 0.8 | -1.8 | -0.1 | 4.8*
Cc1cc(OCc2cc(C(=O)N(C)C(C)c3ccccn3)no2)cc(C)c1Cl (stereo not drawn) | 1.2 | 12.1* | 0.0 | 2.8 | 0.7
Oc1ccc(Br)cc1-c1n[nH]c(=S)n1Cc1ccccc1 | 0.0 | -2.0 | -1.9 | 3.5 | 0.4
COc1ccc(C2=NOC(CN3C(=O)c4ccccc4S3(=O)=O)C2)cc1 (stereo not drawn) | 1.6 | 12.2* | 0.5 | 3.5 | 1.0
COC(=O)[C@]12C[C@H](CC(=O)NCc3cccs3)C(=O)N(Cc3ccccc3)C1=C[C@H](C(C)C)O[C@@H]2C1CC1 | 0.2 | 4.5 | -1.0 | -2.0 | .
COc1ccc(C(=O)/C=C\c2ccc(NC(=O)c3cccs3)cc2)cc1 | -0.5 | 0.3 | 0.3 | 6.5* | -2.0
